Results on 13 compounds are retold here after PubChem BioAssay (NCATS).

“And” between values parts separate entries of the source, which are not always exact repeats. Equal values may be shown once. Records with an inconclusive call do not appear. More than one record can exist for a structure, and the calls need not agree. The source made the active and inactive calls. Unless noted, calls follow the shape of the dose curve; as a rule, active = well fitted curve in the direction sought with a large enough effect; inconclusive = small, poorly fitted or top-dose-only effect, or another doubt; inactive = no such curve, though single readings can be large; an effect the other way counts as inactive or inconclusive.

The target in assay [1] is Voltage-gated inwardly rectifying potassium channel KCNH2 (Homo sapiens) (UniProt Q12809). The assay can be described thus: qHTS Assay for Small Molecule Inhibitors of the Human hERG Channel Activity (AID 588834).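 Also: lower thallium flux fluorescence means stronger hERG block; nearly all actives have a fitted effect of over 50% in size.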 Also: potency is read from the fitted curve at half-maximal effect. In a few lines:
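Cells were infected with hERG-BacMam virus for 4 hrs at room temperature, grown overnight, then seeded at 2000/well. After dye loading and roughly 10 min compound treatment, thallium influx was triggered and fluorescence recorded.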
(Quantitative high-throughput screening tests each substance at several concentrations.)

Assay [2] concerns the target Luciferin 4-monooxygenase (Photinus pyralis) (UniProt P08659). In words: Biochemical firefly luciferase enzyme assay for NPC (AID 624030).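 Also: purified P. pyralis luciferase at 10 nM with luciferin and ATP substrate; series mostly up to about 59 µM; nearly all actives have a fitted effect of over 70% in size.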 In short, it runs like this: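 Purified P. pyralis luciferase at 10 nM in 50 mM Tris Acetate (final), luminescence read within 5 minutes of enzyme addition to compounds. Activity normalised to PTC124 versus DMSO; concentration-response curves classed by r2, magnitude and activity.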

Assay [3] in a line: S16 Schwann cell viability assay (CellTiter-Glo assay) (AID 624031). Also: nearly all actives have a fitted effect of over 70% in size. Also: potency is read from the fitted curve at half-maximal effect. In short, it runs like this:
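This viability control uses native rat S16 Schwann cells grown in DMEM plus 10% FBS. After a 24 h compound treatment at 37 °C, CellTiter-Glo luminescence reports ATP content, scaled against DMSO-treated and cell-free wells.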

A short description of assay [4]: S16 Schwann cell PMP22 intronic element firefly luciferase assay (AID 624032). Also: series mostly up to about 58 µM; nearly all actives have a fitted effect of over 30% in size. In short, it runs like this:
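Rat S16 Schwann cells stably carrying firefly luciferase driven by a PMP22 intronic element, in 10% FBS, treated 24 h at 37 C. ONE-Glo luminescence normalized to PTC124 control and DMSO (0%); curves classed by r2, magnitude and activity.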

For assay [5], the target named is Glutaminase kidney isoform, mitochondrial (Homo sapiens) (UniProt O94925). In words: qHTS for Inhibitors of Glutaminase (GLS): LOPAC Validation (AID 624146).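 Also: glutamate product detected by oxidase and peroxidase coupled Amplex red fluorescence gain; series mostly up to about 46 µM; nearly all actives have a fitted effect of over 60% in size.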 In a few lines:
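hKGA in 45 mM KH2PO4 pH 8.2, 0.02% Tween-20 with pin-transferred compounds; 1 mM L-glutamine (stock) plus glutamate oxidase/HRP/Amplex Red coupling added. Fluorescence read initially and after 30 min at RT.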

The nature of assay [6]: qHTS of Trypanosoma Brucei Inhibitors: LOPAC Validation (AID 624147). In a few lines: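 Screened from lowest to highest concentration, compounds were pinned into TbPYK/substrate mixtures, and ADP (130 uM final) was added. Plates sat at room temperature for 45 min prior to Kinase-Glo Plus detection by luminescence.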
The target in assay [7] is Glucagon-like peptide 1 receptor (Homo sapiens) (UniProt P43220). The assay can be described thus: qHTS of GLP-1 Receptor Agonists: LOPAC Validation (AID 624148).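 Also: higher luminescence signal means agonism.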 In a few lines: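 HEK293 cells stably co-expressing GLP-1R and a cAMP-responsive luciferase reporter, plated 12 hours before compound, then incubated 4-6 hr at 37 deg C. Luminescence read 12 min after detection reagent.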
Sequence of Glucagon-like peptide 1 receptor (Homo sapiens) (P43220 whole entry, looked up): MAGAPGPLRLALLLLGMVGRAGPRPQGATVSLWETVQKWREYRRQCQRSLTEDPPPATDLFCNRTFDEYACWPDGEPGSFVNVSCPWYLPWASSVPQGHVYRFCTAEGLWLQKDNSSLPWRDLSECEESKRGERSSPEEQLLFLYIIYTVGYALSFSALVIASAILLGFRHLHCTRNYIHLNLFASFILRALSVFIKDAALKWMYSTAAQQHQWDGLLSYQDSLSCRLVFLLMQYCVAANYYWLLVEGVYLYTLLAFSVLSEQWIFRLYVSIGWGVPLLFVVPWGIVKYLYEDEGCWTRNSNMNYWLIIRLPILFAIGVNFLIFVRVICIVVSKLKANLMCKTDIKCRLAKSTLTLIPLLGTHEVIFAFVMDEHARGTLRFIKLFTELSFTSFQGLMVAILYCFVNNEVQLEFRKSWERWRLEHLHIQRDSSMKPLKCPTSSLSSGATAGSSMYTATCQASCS

Assay [8] can be described thus: HTS Assay for Allosteric Antagonists of the Human D2 Dopamine Receptor: Hit Validation in HTRF (AID 624455). In a few lines: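 HTRF read-out; cells stably expressing D1 receptor; hits scored for inhibition of D1-mediated response. Primary screen: calcium flux, force-coupled inducible Hek293 Trex D2 line, antagonism vs EC80 dopamine.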
Background: TR-FRET usually uses a lanthanide donor and a delayed reading to cut background.

A short description of assay [9]: qHTS of Nrf2 Activators: LOPAC Validation (AID 624149). In short, it runs like this: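 AREc32_Fluc cells, 1000/well, OPTI-MEM + 5% FBS, o/n 37 deg C 5% CO2; compound pin-transfer, 24 hr 37 deg C; Steady-Glo 30 min RT, luminescence read.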
A short description of assay [10]: S16 Schwann cell PMP22 intronic element beta-lactamase assay (AID 624044; calls by dose curve; also: nearly all actives have a fitted effect of over 15% in size). In short, it runs like this: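 Beta-lactamase reporter under a PMP22 intronic regulatory element in stable S16 rat Schwann cells; 24 h compound exposure. 460 nm blue signal normalized between DMSO (0%) and potassium clavulanate, with 535 nm FRET tracking viability; curves classed by r2 and response.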

Sequence of Voltage-gated inwardly rectifying potassium channel KCNH2 (Homo sapiens) (Q12809 whole entry, looked up): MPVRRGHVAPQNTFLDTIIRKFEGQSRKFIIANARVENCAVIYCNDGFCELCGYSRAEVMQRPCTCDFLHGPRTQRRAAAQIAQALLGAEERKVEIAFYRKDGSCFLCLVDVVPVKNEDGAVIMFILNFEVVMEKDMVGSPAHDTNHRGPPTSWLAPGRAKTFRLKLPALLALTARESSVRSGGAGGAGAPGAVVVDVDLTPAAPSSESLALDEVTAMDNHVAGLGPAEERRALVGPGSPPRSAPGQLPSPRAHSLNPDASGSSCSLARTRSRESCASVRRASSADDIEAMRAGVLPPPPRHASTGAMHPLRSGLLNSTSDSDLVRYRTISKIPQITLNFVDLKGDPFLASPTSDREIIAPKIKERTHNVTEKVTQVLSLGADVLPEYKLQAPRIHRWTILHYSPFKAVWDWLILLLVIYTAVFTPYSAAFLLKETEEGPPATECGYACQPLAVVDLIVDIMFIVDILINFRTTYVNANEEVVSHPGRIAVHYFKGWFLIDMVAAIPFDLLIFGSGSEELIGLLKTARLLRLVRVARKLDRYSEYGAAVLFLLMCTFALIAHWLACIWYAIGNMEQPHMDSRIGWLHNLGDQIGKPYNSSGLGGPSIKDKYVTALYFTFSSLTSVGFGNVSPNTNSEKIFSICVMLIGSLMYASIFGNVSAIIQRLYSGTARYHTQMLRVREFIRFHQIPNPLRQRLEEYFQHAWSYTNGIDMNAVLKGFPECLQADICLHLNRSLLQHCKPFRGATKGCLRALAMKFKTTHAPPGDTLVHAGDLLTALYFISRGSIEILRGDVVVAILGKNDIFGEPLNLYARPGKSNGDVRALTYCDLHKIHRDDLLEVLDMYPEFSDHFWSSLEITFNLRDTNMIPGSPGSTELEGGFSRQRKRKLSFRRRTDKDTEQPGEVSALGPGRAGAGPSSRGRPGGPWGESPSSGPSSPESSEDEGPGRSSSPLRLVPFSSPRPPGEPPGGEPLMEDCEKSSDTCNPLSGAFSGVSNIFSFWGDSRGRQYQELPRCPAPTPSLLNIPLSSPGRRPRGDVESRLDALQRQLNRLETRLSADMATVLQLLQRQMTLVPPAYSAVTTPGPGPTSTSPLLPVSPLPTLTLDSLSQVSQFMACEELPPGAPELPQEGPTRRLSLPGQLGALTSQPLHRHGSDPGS
Sequence of Luciferin 4-monooxygenase (Photinus pyralis) (P08659 whole entry, looked up): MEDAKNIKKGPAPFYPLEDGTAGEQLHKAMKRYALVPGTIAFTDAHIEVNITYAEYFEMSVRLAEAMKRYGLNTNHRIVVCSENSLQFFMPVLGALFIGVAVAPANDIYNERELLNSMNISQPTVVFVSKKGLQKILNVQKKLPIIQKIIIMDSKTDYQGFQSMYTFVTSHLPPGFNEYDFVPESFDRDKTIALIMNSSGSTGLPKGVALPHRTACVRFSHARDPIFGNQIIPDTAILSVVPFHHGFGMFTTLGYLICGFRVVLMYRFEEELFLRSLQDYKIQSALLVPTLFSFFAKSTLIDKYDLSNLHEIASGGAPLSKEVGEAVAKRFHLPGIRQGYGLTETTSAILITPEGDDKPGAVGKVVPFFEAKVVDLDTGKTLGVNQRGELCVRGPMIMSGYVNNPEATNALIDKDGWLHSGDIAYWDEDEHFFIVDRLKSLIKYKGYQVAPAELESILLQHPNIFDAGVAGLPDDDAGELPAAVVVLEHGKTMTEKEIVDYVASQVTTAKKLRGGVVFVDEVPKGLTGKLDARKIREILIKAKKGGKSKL
Sequence of Glutaminase kidney isoform, mitochondrial (Homo sapiens) (O94925 whole entry, looked up, canonical isoform): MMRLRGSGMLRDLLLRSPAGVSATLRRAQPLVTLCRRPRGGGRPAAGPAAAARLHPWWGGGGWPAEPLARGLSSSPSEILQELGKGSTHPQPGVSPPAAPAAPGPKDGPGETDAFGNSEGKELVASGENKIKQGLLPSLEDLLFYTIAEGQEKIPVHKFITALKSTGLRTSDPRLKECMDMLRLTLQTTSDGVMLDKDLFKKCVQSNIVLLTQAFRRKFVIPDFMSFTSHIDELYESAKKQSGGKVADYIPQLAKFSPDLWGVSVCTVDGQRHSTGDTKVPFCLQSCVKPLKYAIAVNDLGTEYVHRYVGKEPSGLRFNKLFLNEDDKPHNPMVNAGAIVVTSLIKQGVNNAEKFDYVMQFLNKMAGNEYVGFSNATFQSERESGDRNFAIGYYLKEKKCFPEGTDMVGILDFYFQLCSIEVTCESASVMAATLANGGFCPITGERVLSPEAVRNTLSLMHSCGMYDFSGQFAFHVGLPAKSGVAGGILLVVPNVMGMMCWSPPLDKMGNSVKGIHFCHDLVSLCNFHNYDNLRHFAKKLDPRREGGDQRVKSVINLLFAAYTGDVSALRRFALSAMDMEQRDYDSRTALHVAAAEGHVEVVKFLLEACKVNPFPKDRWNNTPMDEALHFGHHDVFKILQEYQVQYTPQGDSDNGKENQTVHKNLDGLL

Consider `CSc1ccc(C(=O)c2[nH]c(=O)[nH]c2C)cc1`, for which the Potency result in [1], in [2], in assay [3], in [4], in [5] and in [8] was “inactive” in each case. Moreover, the call in assay [6] and in assay [7] was inactive.
For `CCCOc1ccccc1-c1nc2n[nH]nc2c(=O)[nH]1`, the Potency result in [1], in assay [2], in assay [3], in assay [4], in assay [5] and in assay [8] was “inactive” each time. In addition, the call in assay [6] and in assay [7] was inactive.
Turning to `Cc1scc2c1N(C(=O)CN1CCN(C)CC1)c1ccccc1NC2=O`, the Potency result in [1], in assay [2], in [3], in assay [5] and in assay [8] was “inactive” throughout. In addition, the call in [6], in [7] and in [9] was inactive.
As to `CCN1CCC[C@H]1CNC(=O)c1c(O)c(Cl)cc(Cl)c1OC`, the Potency result in assay [1] is “inactive and 15.8 µM (active)”. Also, the Potency entry in assay [2], in assay [3], in assay [4], in [5] and in assay [8] was “inactive” in each case. The outcome in [6], in assay [7] and in assay [9] was inactive.
Regarding `CN(C(=O)CCCOc1ccc2[nH]c(=O)ccc2c1)C1CCCCC1`, the Potency entry in assay [1], in assay [2], in assay [3], in [10], in [5] and in assay [8] was “inactive” each time. For the same compound, the compound was called inactive in [7] and in assay [9].
Turning to `CC(C)NNC(=O)c1ccncc1`, the Potency entry in [1], in assay [2], in assay [3], in assay [4], in [5] and in assay [8] was “inactive” each time. Moreover, the outcome in assay [6], in [7] and in assay [9] was inactive.
For `OCCN1CCN(CC/C=C2/c3ccccc3Sc3ccc(C(F)(F)F)cc32)CC1`, the Potency is 2.82 µM (active) and 501 nM (active) in assay [1]; 22.8 µM (active) in assay [3]. Also, the Potency entry in assay [2], in assay [10], in assay [5] and in [8] was “inactive” each time. In addition, the compound was called inactive in assay [9].
For `NC(=O)c1ncn([C@@H]2O[C@H](CO)[C@@H](O)[C@H]2O)c1O`, the Potency entry in assay [1], in assay [2], in assay [3], in assay [4], in assay [5] and in [8] was “inactive” each time. For the same compound, the outcome in assay [7] and in [9] was inactive.
For the compound `CCN(Cc1ccncc1)C(=O)C(CO)c1ccccc1` (stereo not given), the Potency entry in assay [1], in assay [2], in assay [3], in assay [10], in assay [5] and in assay [8] was “inactive” each time. For the same compound, the result in [6], in assay [7] and in assay [9] was inactive.
Regarding `C[C@]12CCC(=O)C=C1CC[C@@H]1[C@@H]2CC[C@@]2(C)[C@H]1CC[C@]2(O)C(=O)CO`, the Potency entry in assay [1], in assay [2], in [3], in [4], in assay [5] and in assay [8] was “inactive” in each case. Also, the outcome in assay [7] and in [9] was inactive.
As to `NC(N)=N/N=C/c1c(Cl)cccc1Cl`, the Potency in [1] was 1.41 µM (active). The Potency result in assay [2], in [3], in assay [5] and in assay [8] was “inactive” each time. For the same compound, the call in assay [6] and in assay [7] was inactive.
For the compound `O=C(O)CN(CCN(CC(=O)O)CC(=O)O)CCN(CC(=O)O)CC(=O)O`, the Potency entry in assay [1], in assay [2], in [3], in assay [5] and in [8] was “inactive” in each case. Moreover, the compound was called inactive in [6], in assay [7] and in [9].
For `Brc1c(NC2=NCCN2)ccc2nccnc12`, the Potency entry in [1], in assay [2], in assay [3], in assay [4] and in assay [8] was “inactive” throughout. For the same compound, the call in [6], in [7] and in assay [9] was inactive.
